According to PubChem BioAssay AID2279 (Southern Research Specialized Biocontainment Screening …, 2010):
Potency and affinity values are given separately. The source made the active and inactive calls. The rule behind the calls is not given here.

assay: CCR5-tropic HIV-1 fusion blockers – cell-based, CCR5-tropic Env, dose response (AID 2279); conditions: CCR5-tropic HIV-1 Env, reporter read-out; series mostly up to 50 µM; inhibition: at the top concentration

inhibition, inactive:
Cc1cc(Cl)ccc1OC(C)C(=O)Nc1ccc(S(=O)(=O)Nc2cnc3ccccc3n2)cc1 (stereo not given) 22.9%
Cc1c(CCC(=O)O)c(=O)oc2c(C)c3occ(-c4ccc(Br)cc4)c3cc12 4.8%
O=C(CCN1C(=O)/C(=C/c2ccco2)SC1=S)Nc1ccc(C(=O)O)c(O)c1 6.17%
CC(C)S(=O)(=O)C1=NSC2=NC(=O)/C(=C\c3ccc(OC(=O)c4ccco4)cc3)C(=N)N21 8.59%
O=C(O)COc1ccc(Br)cc1C(c1c(C(=O)O)[nH]c2ccccc12)c1c(C(=O)O)[nH]c2ccccc12 6.84%
CCOC(=O)c1c(N2C(=O)Nc3cc(Cl)c(Cl)cc3N2O)sc2c1CCCCC2 25.6%
O=C1NN(c2ccc(Cl)cc2)C(=O)/C1=C\c1ccc(-c2cccc(C(=O)O)c2)o1 19.7%
O=C(CCN1C(=O)/C(=C\c2ccccc2F)SC1=S)Nc1ccc(C(=O)O)c(O)c1 9.96%
O=C(O)COc1ccc(/C=C/C(=O)c2ccc(C3CCCCC3)cc2)cc1 -0.44% [at 25 µM]
CCc1nnc(NS(=O)(=O)c2ccc(N/C=C(\C=O)c3nc4cc(Cl)ccc4o3)cc2)s1 -1.49%
O=C(O)c1cc(NN=C2c3ccccc3-c3ccccc32)ccc1Cl -10.1%
COc1cc(OC)c2c(O)c3c(c(-c4c5c(c(O)c6c(OC)cc(OC)cc46)CO[C@@H](C)[C@H]5O)c2c1)[C@H](O)[C@H](C)OC3 6.59%
CCc1nnc(NS(=O)(=O)c2ccc(NC(=S)NC(=O)/C=C/c3cccs3)cc2)s1 13.6%
CS(=O)(=O)C1=NSC2=NC(=O)/C(=C\c3ccc(OC(=O)c4ccco4)c(Br)c3)C(=N)N21 16.8%
O=C(O)CN1C(=O)/C(=C\c2cc(Br)ccc2OCc2ccc(F)cc2)SC1=S 0.28%
COc1cc(/C=C2/C(=N)N3C(=NC2=O)SN=C3S(C)(=O)=O)ccc1OS(=O)(=O)c1ccccc1 25.4%
CCOc1cc(/C=C2/C(=N)N3C(=NC2=O)SN=C3S(=O)(=O)C(C)C)ccc1OC(=O)c1ccco1 -12.2%
O=c1[nH]c(=S)[nH]c2c1C(c1ccc(Br)cc1)c1c([nH]c(=S)[nH]c1=O)O2 21%
O=C1NN(c2ccc(F)c(Cl)c2)C(=O)/C1=C\c1cccc(OC(=O)c2cccs2)c1 27.9%
N#Cc1c(-c2cccs2)nc(SCc2ccc(Cl)cc2)[nH]c1=O 17.8%
CC1=C(C#N)C(=O)NC(=O)/C1=C\c1ccc(-c2cc(C)c(C)cc2[N+](=O)[O-])o1 0.21%
CC(C)(C)CC(C)(C)c1ccc(OCC(=O)N/N=C/c2ccc(S(=O)(=O)O)o2)cc1 5.05%
Cc1ccccc1N/N=C/c1sc(=O)n(Cc2cccc(C(=O)O)c2)c1Cl 37.8%
COc1cc(/C=C2/SC(=S)N(Cc3ccccc3)C2=O)ccc1OCC(=O)O 23.6%
C=CC#CC[N+]1(CC#Cc2ccccc2)CCOCC1 -3.27%
O=C(CSc1nc2ccccc2c(=O)n1Cc1ccccc1)Nc1ccc(Br)cc1C(=O)O 7.04%
CC1=NN(c2ccc(C(=O)O)cc2)C(=O)/C1=C\c1ccc(OC(=O)c2cccs2)cc1 9.07%
O=C(CCN1C(=O)/C(=C/c2cccs2)SC1=S)Nc1ccc(C(=O)O)c(O)c1 5.85%
COc1ccc(C(=O)Nc2ccc(/C(C)=N/NC(=O)c3ccncc3)cc2)cc1 2.59%
O=C(Nc1cccc(C(F)(F)F)c1)c1cccc(NS(=O)(=O)c2ccc(O)c(C(=O)O)c2)c1 -10.3%
O=C(O)c1[nH]c2ccccc2c1C(c1cc(Br)ccc1O)c1c(C(=O)O)[nH]c2ccccc12 -15.4%
CC(C)S(=O)(=O)C1=NSC2=NC(=O)/C(=C\c3ccc(-c4ccccc4)o3)C(=N)N21 20.1%
Cc1cc(C)cc(-n2cccc2/C=C2/C(=N)N3C(=NC2=O)SN=C3S(C)(=O)=O)c1 4.76%
O=C(Nc1cc(C(=O)Nc2ccccc2C(=O)O)cc(C(=O)Nc2ccccc2C(=O)O)c1)c1ccccc1 15.2%
CCOc1cc(/C=N/N=C2/NC(=O)C(CC(=O)O)S2)ccc1OCc1ccc(Cl)cc1Cl (stereo not given) 21.9%
